# Paper PMC11062922 (Nature Chemical Biology, 2023)
# Like-named read-outs stand apart in the source and are kept apart here.
# Experiments:
# Set-up in all cases: species or system human, MV4-11 + K-562 + COLO205 + SK-N-BE2 + OVCAR-8
# [1] = tested on: MAPK7; details: read-out: apparent Kd; compound concentrations: 100 nM and 1000 nM (sheet 'Samples'), CATDS: 1; n = 1
# [2] = tested on: MTHFD1; details: read-out: apparent Kd; compound concentrations:100 nM and 1000 nM (sheet 'Samples'); n = 1
# [3] = tested on: NQO2; details: read-out: apparent Kd, n = 1
# [4] = tested on: TGFBR1; details: read-out: apparent Kd; compound concentrations:100 nM and 1000 nM (sheet 'Samples'); n = 1
# [5] = tested on: MYLK3; details: read-out: apparent Kd; compound concentrations: 100 nM and 1000 nM (sheet 'Samples'), CATDS: 0.35775008511520401; n = 1
# [6] = tested on: T1, T10; details: read-out: apparent Kd; compound concentrations: 100 nM and 1000 nM (sheet 'Samples'), CATDS: 0.30543908388735203; n = 1
# T1 construct: gene NAT10
# [7] = tested on: TTK; details: read-out: apparent Kd; compound concentrations: 100 nM and 1000 nM (sheet 'Samples'), CATDS: 0.34120640497056598; n = 1
# [8] = tested on: NNT; details: read-out: apparent Kd; compound concentrations:100 nM and 1000 nM (sheet 'Samples'); n = 1
# [9] = tested on: PDGFRB; details: read-out: apparent Kd; compound concentrations: 100 nM and 1000 nM (sheet 'Samples'), CATDS: 1; n = 1
# [10] = tested on: NQO1; details: read-out: apparent Kd, compound concentrations: 100 nM and 1000 nM (sheet 'Samples'), n = 1
# [11] = tested on: TGFBR2; details: read-out: apparent Kd; compound concentrations:100 nM and 1000 nM (sheet 'Samples'); n = 1
# [12] = tested on: MAPK14; details: read-out: apparent Kd, n = 1
# [13] = tested on: MAPKAPK2; details: read-out: apparent Kd, compound concentrations: 100 nM and 1000 nM (sheet 'Samples'), n = 1
# [14] = tested on: OPA1; details: read-out: apparent Kd; compound concentrations:100 nM and 1000 nM (sheet 'Samples'); n = 1
# [15] = tested on: PRKD1; details: read-out: apparent Kd; compound concentrations:100 nM and 1000 nM (sheet 'Samples'); n = 1
# [16] = tested on: MAPK9; details: read-out: apparent Kd; compound concentrations: 100 nM and 1000 nM (sheet 'Samples'), CATDS: 1; n = 1
# [17] = tested on: MERTK; details: read-out: apparent Kd; compound concentrations:100 nM and 1000 nM (sheet 'Samples'); n = 1
# [18] = tested on: NUAK2; details: read-out: apparent Kd; compound concentrations:100 nM and 1000 nM (sheet 'Samples'); n = 1
# [19] = tested on: PIK3CG; details: read-out: apparent Kd; compound concentrations:100 nM and 1000 nM (sheet 'Samples'); n = 1
# [20] = tested on: PBK; details: read-out: apparent Kd; compound concentrations:100 nM and 1000 nM (sheet 'Samples'); n = 1
# [21] = tested on: NLK; details: read-out: apparent Kd; compound concentrations:100 nM and 1000 nM (sheet 'Samples'); n = 1
# [22] = tested on: PKM; details: read-out: apparent Kd; compound concentrations:100 nM and 1000 nM (sheet 'Samples'); n = 1
# [23] = tested on: PIK3C3; details: read-out: apparent Kd; compound concentrations:100 nM and 1000 nM (sheet 'Samples'); n = 1
# [24] = tested on: STK16; details: read-out: apparent Kd; compound concentrations:100 nM and 1000 nM (sheet 'Samples'); n = 1
# [25] = tested on: MCM5; details: read-out: apparent Kd; compound concentrations:100 nM and 1000 nM (sheet 'Samples'); n = 1
# [26] = tested on: TNIK; details: read-out: apparent Kd; compound concentrations:100 nM and 1000 nM (sheet 'Samples'); n = 1
# [27] = compound concentrations:100 nM and 1000 nM (sheet 'Samples')
# [28] = compound concentrations: 100 nM and 1000 nM (sheet 'Samples'), CATDS: 1
structure (smiles),measurement,setting,value
CCOc1cc(C(=O)N2CCC(N3CCN(C)CC3)CC2)ccc1Nc1ncc2c(n1)N(C1CCCC1)c1ccccc1C(=O)N2C [ERK5-IN-1],potency estimated from few doses,[1],0.813 µM
CCNC(=O)[C@@H]1CCCN2C(=O)CC[C@H](NC(=O)[C@H](Cc3ccc(OP(=O)(O)O)cc3)NC(C)=O)C(=O)N12 [RO0325851-000],potency estimated from few doses,[2],1.84 µM
FC(F)(F)c1ccc(-c2cc(-c3c[nH]nc3-c3ccccn3)ccn2)cc1 [GW599550X],potency estimated from few doses,[3]; [27],1.07 µM
same,potency estimated from few doses,[4],1.52 µM
COc1ccc(-c2oc3ncnc(N)c3c2-c2ccc(NC(=O)Nc3cc(C(F)(F)F)ccc3F)cc2)cc1.Cl [GW768505A],potency estimated from few doses,[5],1.43 µM
same,potency estimated from few doses,[6],1.97 µM
same,potency estimated from few doses,[7],1.57 µM
Fc1cccc(COc2ccc(Nc3ncnc4sc(-c5cccs5)cc34)cc2Cl)c1 [GW684626B],potency estimated from few doses,[8],1.21 µM
COc1ccc(-c2coc3ncnc(N)c23)cc1 [GW642125X],potency estimated from few doses,[9],1.54 µM
COC(=O)Nc1nc2cc(Oc3ccc(NC(=O)Nc4cccc(C(=O)O)c4)cc3)ccc2[nH]1.Cl [GW701427A],potency estimated from few doses,[10]; CATDS: 1,1.01 µM
Cc1ccc(-c2cc(-c3c[nH]nc3-c3ccccn3)ccn2)cc1 [GW684088X],potency estimated from few doses,[3]; [27],0.741 µM
same,potency estimated from few doses,[4],0.49 µM
same,potency estimated from few doses,[11],2.23 µM
Cl.Cn1c(=O)c(Oc2ccc(F)cc2)cc2cnc(NC3CCOCC3)nc21 [RO3304882-001],potency estimated from few doses,[12]; [28],1.03 µM
C[C@@H](CS(C)(=O)=O)Nc1ncc2cc(Oc3ccc(F)cc3F)c(=O)n(C)c2n1 [RO5044198-000],potency estimated from few doses,"[12]; compound concentrations: 100 nM and 1000 nM (sheet 'Samples'), CATDS: 0.48313667011563999",0.0884 µM
same,potency estimated from few doses,[13]; CATDS: 0.45912582310815703,0.0974 µM
same,potency estimated from few doses,[10]; CATDS: 0.21043150555446399,1.41 µM
FC(F)(F)c1ccc(-c2nn3ncccc3c2-c2ccnc(Nc3cccc(C(F)(F)F)c3)n2)cc1 [GW828205X],potency estimated from few doses,[14],1.63 µM
same,potency estimated from few doses,[15],1.82 µM
OCCCNc1nccc(-c2c(-c3cccc(C(F)(F)F)c3)nn3cc(C(F)(F)F)ccc23)n1 [GW630813X],potency estimated from few doses,"[12]; compound concentrations: 100 nM and 1000 nM (sheet 'Samples'), CATDS: 0.49980022483794101",1.06 µM
same,potency estimated from few doses,[13]; CATDS: 0.50019993493019099,1.06 µM
O=c1[nH]c2cc(Nc3ccc(F)cc3F)ccc2n1CC1CCCCC1 [BI00601000],potency estimated from few doses,"[12]; compound concentrations: 100 nM and 1000 nM (sheet 'Samples'), CATDS: 0.69333991182184596",0.0276 µM
same,potency estimated from few doses,[13]; CATDS: 0.39097535171865,0.0972 µM
CCS(=O)(=O)c1ccc(OC)c(Nc2nccc(-c3c(-c4cccc(NC(=O)c5c(F)cccc5F)c4)nn4ncccc34)n2)c1 [GSK326180A],potency estimated from few doses,[13]; CATDS: 1,1.39 µM
COc1c(C(N)=O)cc(-c2ccc(Cl)cc2)cc1-c1ccc(S(N)(=O)=O)cc1 [GSK711701A],potency estimated from few doses,[3]; [28],1.49 µM
COC(=O)c1c(-c2ccccc2)c2cc(Br)ccc2c(=O)n1Cc1ccc(S(C)(=O)=O)cc1 [TPKI-100],potency estimated from few doses,[16],1.46 µM
CC(=O)N[C@@H](Cc1ccc(OP(=O)(O)O)cc1)C(=O)N[C@H]1CCC(=O)N2CCC[C@@H](C(=O)NC3CCc4ccccc43)N2C1=O (some centres unmarked) [RO0324438-000],potency estimated from few doses,[17],1.22 µM
CCn1c(-c2nonc2N)nc2ccc(F)cc21 [GW785404X],potency estimated from few doses,[3]; [28],0.339 µM
COc1ccc(NC(=O)c2ccc(-c3cc(-c4nnc(C)o4)ccc3C)cc2)cc1 [GW595885X],potency estimated from few doses,[18],1.23 µM
same,potency estimated from few doses,[19],1.41 µM
Cn1ncc2cc(-c3cnc(N)c(Cl)c3N3CCC4(CCNC4=O)CC3)ccc21 [CCT251921],potency estimated from few doses,[20],1.57 µM
O=C(Nc1n[nH]c2cc(-c3cccc(F)c3)ccc12)C1CC1 [SB-735464],potency estimated from few doses,[21],1.81 µM
same,potency estimated from few doses,[22],2.13 µM
Cn1cnc2c(N)ncnc21 [SKF-97623],potency estimated from few doses,[3]; [28],1.3 µM
Nc1n[nH]c2ncc(-c3ccccc3)cc12 [SB-517081_KCGS],potency estimated from few doses,[12]; [27],1.59 µM
same,potency estimated from few doses,[23],1.32 µM
same,potency estimated from few doses,[24],1.63 µM
COc1cccc(-c2ccc3c(NC(=O)C4CC4)n[nH]c3n2)c1 [SB-710903],potency estimated from few doses,[25],2.02 µM
same,potency estimated from few doses,[21],1.9 µM
same,potency estimated from few doses,[26],1.64 µM
COc1cccc(-c2cc(-c3c[nH]nc3-c3ccccn3)ccn2)c1 [GW680338X],potency estimated from few doses,[3]; [27],0.424 µM
